# According to PubChem BioAssay AID2732 (Emory University Molecular Libraries Screening Center, 2010):
# Where “and” joins values, the source holds several entries; their conditions need not be identical. Identical values can stand only once. The campaign covered roughly 220,000 compounds. About 8,200 (3.7%) were called active.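 Rule for the calls: active = compounds that reduced the stress-induced luciferase reporter signal by more than about 70% of percent inhibition (limit read from the data); inactive = the rest.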 The entries come from a sample that favours actives as a whole. The source holds several records for some structures; these can differ, active in one and inactive in another.
# Assay: inhibitors of CHOP promoter induction, primary screen, cell-based, unfolded protein response, luciferase reporter (AID 2732);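 note: 0% = tunicamycin plus vehicle and 100% = wells without tunicamycin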
# Settings: CHO-K1 CHOP-promoter luciferase, tunicamycin-induced, 15-18 h; at 10 µM; stronger effect = higher value
row,SMILES,inhibition
1,COc1ccc(CCNC2=CC(=O)CC(C)(C)C2)cc1,6.34% (inactive)
2,Cc1ccc(OCc2nnc(NC(=O)OCC(C)C)s2)cc1,91% (active)
3,O=C(NC1CCN(Cc2ccccc2)CC1)c1ccccc1F,22.9% (inactive)
4,CCCCCC(=O)NC(=S)NNC(=O)c1ccc([N+](=O)[O-])cc1,26.4% (inactive)
5,CCOC(=O)CC(=O)CSc1nc(-c2ccccc2)cc(-c2ccc(Cl)cc2)c1C#N,-3.89% (inactive)
6,O=c1c2ccccc2c(-c2ccc(F)cc2)nn1-c1ccc(C(F)(F)F)cc1,75.1% (active)
7,CCCN(CCC)c1ccc(C(O)c2nnc(-c3ccccc3)o2)cc1 (stereo not given),91.7% (active)
8,O=C(CSc1nnc(SCc2ccc(F)cc2)s1)Nc1ccc(C(=O)O)cc1,-8.93% (inactive)
9,Cc1ccc(-n2cnc3ncnc(-c4ccccc4)c32)cc1,-3.5% (inactive)
10,Cc1ccc(/C=N/NC(=O)CN2CCN(Cc3ccccc3)CC2)s1,13.5% (inactive)
11,CN(C)c1nc(=Nc2cccc(Cl)c2)ss1,74.4% (active)
12,CCOc1ccccc1C1CC(c2cccc(NS(C)(=O)=O)c2)=NN1C(=O)c1ccccc1 (stereo not given),-2.91% (inactive)
13,CC(=O)Nc1ccc(CC#N)cc1,18.1% (inactive)
14,Cc1cccc(NC(=O)CSc2nnc(CCNC(=O)OC(C)(C)C)o2)c1C,-14.5% (inactive)
15,CCn1c(CNC(=O)c2ccco2)nnc1SCC(=O)Nc1cccc(F)c1,-0.15% (inactive)
16,COc1ccc(C)cc1NC(=O)C(OC(=O)c1cccc(S(=O)(=O)N(C)c2ccccc2)c1)c1ccccc1 (stereo not given),-0.27% (inactive)
17,Nc1ccc(C(=O)OCC(=O)NC2CCS(=O)(=O)C2)cc1[N+](=O)[O-] (stereo not given),3.77% (inactive)
18,O=[N+]([O-])c1cccc(C2=NCCS2)c1,5.31% (inactive)
19,N#CCC(=O)N/N=C/c1cn(Cc2ccc3ccccc3c2)c2ccccc12,1.95% (inactive)
20,NS(=O)(=O)c1ccc(NC2=CC(c3ccc(F)cc3)N(c3ccc(S(N)(=O)=O)cc3)C2=O)cc1 (stereo not given),-15.2% (inactive)
21,CC(C)(C)NC(=O)NC(=O)COC(=O)C1(C)CC1(Cl)Cl (stereo not given),6.38% (inactive)
22,O=c1c(-c2ccc(Cl)cc2)[n+]([O-])c2ccccc2n1OCc1nc2ccccc2[nH]1,11.1% (inactive)
23,CCn1c(=O)c([N+](=O)[O-])c(NCc2ccc3c(c2)OCO3)c2ccccc21,22.4% (inactive)
24,O=C(NC(=O)c1ccccc1N1CCCCC1)Nc1ccc(Br)cc1,-4.77% (inactive)

row,SMILES,inhibition
1,Cc1nnc2n1N=C(c1ccc3c(c1)NC(=O)CO3)CS2,8.13% (inactive)
2,C/C=C(/C)C(=O)OC1Cc2c(ccc3ccc(=O)oc23)OC1(C)C (stereo not given),74.3% (active)
3,C=C(C)CNC(=S)Nc1ccc(S(=O)(=O)Nc2cnc3ccccc3n2)cc1,11.6% (inactive)
4,CCCN(CCC)S(=O)(=O)c1ccc(C(=O)N2CC3CCC(CC3)C2)cc1,5.98% (inactive)
5,CCn1c2ccccc2c2cc(NC(=O)Nc3ccc([N+](=O)[O-])cc3C)ccc21,31.1% (inactive)
6,CC(=O)Nc1ccc(S(=O)(=O)N2CCSCC2)cc1,-25.3% (inactive)
7,Cc1ccc(S(=O)(=O)N2CCN(C(=O)COC(=O)c3c(C)noc3C)CC2)c(C)c1,8.26% (inactive)
8,COc1ccc(/C(C)=N/N2CCOCC2)c(O)c1,4.65% (inactive)
9,C=C(C)C(=O)Nc1cccc(C2=NOC3(C2)C[C@H](C(N)=O)N(C(=O)C(c2ccccc2)c2ccccc2)C3)c1 (stereo not given in full),-8.97% (inactive)
10,CCN1CCN(c2nc(Nc3cccc(F)c3)nc(N)c2[N+](=O)[O-])CC1,3.99% (inactive)
11,O=C(NNS(=O)(=O)c1ccccc1C(F)(F)F)c1cc2ncc(C(F)(F)F)cc2s1,-0.25% (inactive)
12,CCOC(=O)c1c(C)oc(C)c(C(=O)OCC)c1=O,1.84% (inactive)
13,Cn1c(=O)oc2cc(S(=O)(=O)N3CCC(C(=O)Nc4ccc(OC(F)(F)F)cc4)CC3)ccc21,12% (inactive)
14,COC(=O)c1cc(Cl)c(NC(=O)c2ccco2)cc1OC,-8.18% (inactive)
15,CCc1ccc2nc3sc(C(=O)Nc4nnc(CC)s4)c(N)c3cc2c1,76.2% (active)
16,CCCCCCCCCCCCN1C(=O)CSC1c1cccnc1 (stereo not given),28.5% (inactive)
17,O=C(O)CC1=C(Nc2ccccc2)C(=O)N(c2ccccc2)C1c1ccc(Cl)cc1 (stereo not given),8.1% (inactive)
18,COc1ccc(-c2csc(Nc3ccccn3)n2)cc1,-4.38% (inactive)
19,COc1cc2[nH]c(=S)n(Cc3ccc(F)cc3)c(=O)c2cc1OC,90.9% (active)
20,CCOC(=O)c1c(NC(=O)C2CCN(S(=O)(=O)c3ccc(Cl)cc3)CC2)sc2c1CCCC2,15.6% (inactive)
21,COc1cc(/C=N/NC(=O)c2ccccc2)ccc1OS(=O)(=O)c1ccccc1,-6.49% (inactive)
22,CC(C)(C)c1nc(NCC2CCCO2)c2nnn(Cc3ccccc3)c2n1 (stereo not given),71.1% (active)
23,COc1ccc(NS(=O)(=O)c2ccc(Oc3c(C#N)cccc3C#N)cc2)cc1,54.8% (inactive)
24,O=C(C1CC1)N1CCN=C1SCc1ccc(Cl)cc1,5.04% (inactive)

row,SMILES,inhibition
1,COC(=O)c1ccc(S(=O)(=O)N(CCO)Cc2ccccc2)n1C,-4.99% (inactive)
2,CCOC(=O)c1c(NC(=O)NC(C)(C)C)sc2c1CCN(C)C2,16.3% (inactive)
3,COC(=O)c1cc(C(=O)CSc2nc(C)cc(C)n2)ccc1O,5.39% (inactive)
4,O=C(CSc1cccc2cccnc12)N/N=C/c1cccnc1,42.7% (inactive)
5,COc1ccc(Nc2nc(Cl)nc(NCc3ccco3)n2)cc1,85% (active)
6,CCN(CC)c1ccc(/C=N/NC(=O)c2cnccn2)c(O)c1,47.2% (inactive)
7,O=C(CCN1C(=O)/C(=C/c2cccs2)SC1=S)NNC(=O)c1cccc(O)c1,46.3% (inactive)
8,Cn1c2c(c(=O)n(C)c1=O)C(c1cccc(F)c1)C(C#N)=C(N)O2 (stereo not given),6.57% (inactive)
9,Cc1[nH]c2ccccc2c1C(=O)COC(=O)C(C)C,9.48% (inactive)
10,O=C(CNCCC1=CCCCC1)Nc1ccccc1N1CCCCCC1,72.9% (active)
11,CCN(CC)C(=O)CC(c1ccc2c(c1)OCO2)c1c(OC)cc(OC)c2c(-c3ccccc3)cc(=O)oc12 (stereo not given),9.26% (inactive)
12,Cc1[nH]nc(-c2ccc(OCc3cnn(-c4ccccc4)c3)cc2O)c1Oc1ccc(Cl)cc1,51.5% (inactive)
13,Cc1cc(C(=O)NCCc2ccc(Cl)cc2)n(-c2ccccc2)n1,16.9% (inactive)
14,CC1=NN(C(=O)Cc2ccc(C)cc2)C(O)(c2cccnc2)C1 (stereo not given),73.8% (active)
15,CC1CCN(c2ccc([N+](=O)[O-])c(SCCO)c2)CC1,7.43% (inactive)
16,CCCCCC(O)c1cccc(OCc2ccc3ccccc3n2)c1 (stereo not given),88.4% (active) and -8.07% (inactive)
17,O=C1NNC(c2ccccc2)=N/C1=C\c1ccc(Cl)cc1,24.3% (inactive)
18,Nc1c(C(=O)c2cccs2)sc2nsc(SCCN3CCCCC3)c12,-55.6% (inactive)
19,COc1cc(SC)ccc1C(=O)Nc1nc(C)cs1,95.2% (active)
20,O=C1C2C3C=CC(C3)C2C(=O)N1c1ccc(S(=O)(=O)Nc2nccs2)cc1 (stereo not given),15.9% (inactive)
21,O=S(=O)(c1ccc(NC(=S)NN=C(C2CC2)C2CC2)cc1)N1CCOCC1,-4.48% (inactive)
22,CCN1CCN(C(c2cccnc2)c2cc(Cl)c3cccnc3c2O)CC1 (stereo not given),-101% (inactive)
23,Nc1nc(NCC2CCCO2)nc(Nc2ccccc2F)c1[N+](=O)[O-] (stereo not given),12.4% (inactive)
24,S=C(NCCc1ccccc1)NCc1ccccc1Cl,76.7% (active)

row,SMILES,inhibition
1,COc1cc(/C=C2/C(=O)NN(c3ccc(F)cc3)C2=O)cc([N+](=O)[O-])c1O,0.68% (inactive)
2,COc1ccc(-c2csc(N3CCN(Cc4ccc5c(c4)OCO5)CC3)n2)cc1,86.8% (active)
3,O=C(Nc1nc2ccc([N+](=O)[O-])cc2s1)c1ccc(S(=O)(=O)N2CCCc3ccccc32)cc1,80.6% (active)
4,O=C(NNC(=S)Nc1ccc(F)cc1)[C@H]1C[C@@H]1c1ccccc1,5.39% (inactive)
5,O=C(NC1CC1)c1ccc(-c2ccccc2)cc1,-3.76% (inactive)
6,O=C(CCl)Nc1cccc(CP(=O)(c2ccccc2)c2ccccc2)c1,-134% (inactive)
7,CCc1c(C)sc(NC(=O)/C=C/c2ccc3c(c2)OCO3)c1C(=O)OC,1.72% (inactive)
8,O=C1CCC(=O)N1c1ccc(NCCc2ccccc2F)c([N+](=O)[O-])c1,20% (inactive)
9,COc1ccccc1Oc1ccc(S(=O)(=O)Nc2cccnc2)cc1,44.6% (inactive)
10,COc1ccc(Nc2cc(=O)n(-c3ccccc3)c3c2c(=O)n(C)c(=O)n3C)cc1,7.22% (inactive)
11,O=c1c2ccccc2c(-c2ccccc2)nn1Cc1ccccc1,43.8% (inactive)
12,Cc1n[nH]c(=S)n1/N=C/c1ccc(Br)o1,14.2% (inactive)
13,CCOC(=O)c1nnn2c3ccccc3c(=O)n(C)c12,8.91% (inactive)
14,O=c1c2ccccc2c(-c2ccccc2)nn1-c1ccccn1,38.6% (inactive)
15,CCOc1cc2c(Cl)ncnc2c(OCC)c1OCC,23.1% (inactive)
16,CC1CCN(CCC(=O)Nc2ccccc2)CC1,-9.3% (inactive)
17,Cc1nc2cc3c(cc2s1)OCO3,14% (inactive)
18,CCCCCCOC(=O)NCC(O)c1ccccc1 (stereo not given),1.35% (inactive)
19,C=CCNC(=S)NNC(=O)c1cc(Cl)ccc1OC,-7.01% (inactive)
20,OC(c1nnc(-c2ccccc2)o1)c1cccs1 (stereo not given),-26.1% (inactive)
21,CC(Sc1nc2c([nH]c3ccccc32)c(=O)n1C)c1ccccc1 (stereo not given),94.8% (active)
22,O=C(O)c1ccc(/C=N/Nc2nc(N3CCCCC3)nc(N3CCCCC3)n2)cc1,5.9% (inactive)
23,Cc1ccc(NC(=O)Nc2cc(-c3ccccc3)nn2C)cc1Cl,7.85% (inactive)
